Out of some 5,500 compounds screened, about 2,000 (36%) were called active. Not shown: some 18% with an inconclusive outcome. No stated cut-off is given here; in the data, active means normalized growth mostly below about 0.91 (no sharp cut-off); inconclusive means no clear call, values can overlap the other calls; inactive means mostly above about 0.92. The list shows a part of the results.
Test: chemical genetic growth profiling, strain panel (AID 1159580);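 further: tested at 20 µM; growth read once vehicle control cultures reached saturation at 30 °C; 1 = growth at the plate median or of vehicle wells; lower values mean less growth of the strain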
Details: growth OD
[1] = S. cerevisiae deletion strains, locus YDL101C, strain DUN1, active compounds read low
[2] = S. cerevisiae deletion strains, locus YHR030C, strain SLT2, active compounds read low

Measured: normalized growth

COc1cccc(NC(=S)NC2CC(C)CC(C)(C)C2)c1 (configuration not stated)
inactive: S. cerevisiae deletion strains, locus YAR019C, strain CDC15, active compounds read low 0.986 | S. cerevisiae deletion strains, locus YBL105C, strain PKC1, active compounds read low 0.986 | S. cerevisiae deletion strains, locus YBR135W, strain CKS1, active compounds read low 0.973 | S. cerevisiae deletion strains, locus YBR136W, strain MEC1, active compounds read low 0.985 | S. cerevisiae deletion strains, locus YBR160W, strain CDC28, active compounds read low 0.978 | S. cerevisiae deletion strains, locus YDL017W, strain CDC7, active compounds read low 0.984 | S. cerevisiae deletion strains, locus YDL028C, strain MPS1, active compounds read low 0.99 | [1] 0.975 | S. cerevisiae deletion strains, locus YDL108W, strain KIN28, active compounds read low 0.989 | S. cerevisiae deletion strains, locus YDL132W, strain cdc53, active compounds read low 0.984 | S. cerevisiae deletion strains, locus YDL214C, strain PRR2, active compounds read low 0.986 | S. cerevisiae deletion strains, locus YDR052C, strain DBF4, active compounds read low 0.99 | S. cerevisiae deletion strains, locus YDR054C, strain cdc34, active compounds read low 0.967 | S. cerevisiae deletion strains, locus YDR226W, strain ADK1, active compounds read low 0.972 | S. cerevisiae deletion strains, locus YDR477W, strain SNF1, active compounds read low 0.98 | S. cerevisiae deletion strains, locus YER123W, strain YCK3, active compounds read low 0.962 | S. cerevisiae deletion strains, locus YER133W, strain GLC7, active compounds read low 0.962 | S. cerevisiae deletion strains, locus YFL009W, strain cdc4, active compounds read low 0.98 | S. cerevisiae deletion strains, locus YFL029C, strain CAK1, active compounds read low 0.99 | S. cerevisiae deletion strains, locus YFR003C, strain YPI1, active compounds read low 0.984 | S. cerevisiae deletion strains, locus YFR019W, strain FAB1, active compounds read low 1.02 | S. cerevisiae deletion strains, locus YFR028C, strain CDC14, active compounds read low 0.966 | S. cerevisiae deletion strains, locus YGR040W, strain KSS1, active compounds read low 0.979 | S. cerevisiae deletion strains, locus YGR052W, strain FMP48, active compounds read low 1.02 | S. cerevisiae deletion strains, locus YGR092W, strain DBF2, active compounds read low 0.895 | [2] 0.927 | S. cerevisiae deletion strains, locus YHR079C, strain IRE1, active compounds read low 0.922 | S. cerevisiae deletion strains, locus YHR082C, strain KSP1, active compounds read low 1.08 | S. cerevisiae deletion strains, locus YHR205W, strain SCH9, active compounds read low 0.995 | S. cerevisiae deletion strains, locus YIL147C, strain SLN1, active compounds read low 0.981 | S. cerevisiae deletion strains, locus YJL095W, strain BCK1, active compounds read low 0.929 | S. cerevisiae deletion strains, locus YJL128C, strain PBS2, active compounds read low 0.954 | S. cerevisiae deletion strains, locus YJL157C, strain FAR1, active compounds read low 0.976 | S. cerevisiae deletion strains, locus YJR016C, strain ILV3, active compounds read low 0.986 | S. cerevisiae deletion strains, locus YJR066W, strain TOR1 (second series), active compounds read low 0.979 | S. cerevisiae deletion strains, locus YJR066W, strain TOR1, active compounds read low 1.07 | S. cerevisiae deletion strains, locus YKL048C, strain ELM1, active compounds read low 0.989 | S. cerevisiae deletion strains, locus YKL067W, strain YNK1, active compounds read low 0.983 | S. cerevisiae deletion strains, locus YKL101W, strain HSL1, active compounds read low 0.996 | S. cerevisiae deletion strains, locus YKL193C, strain SDS22, active compounds read low 0.981 | S. cerevisiae deletion strains, locus YKL203C, strain TOR2, active compounds read low 1.03 | S. cerevisiae deletion strains, locus YLR113W, strain HOG1, active compounds read low 0.957 | S. cerevisiae deletion strains, locus YLR133W, strain CKI1, active compounds read low 0.979 | S. cerevisiae deletion strains, locus YLR403W, strain SFP1, active compounds read low 0.938 | S. cerevisiae deletion strains, locus YML070W, strain DAK1, active compounds read low 0.978 | S. cerevisiae deletion strains, locus YMR001C, strain CDC5, active compounds read low 0.984 | S. cerevisiae deletion strains, locus YMR205C, strain PFK2 (second series), active compounds read low 1 | S. cerevisiae deletion strains, locus YMR277W, strain FCP1, active compounds read low 0.988 | S. cerevisiae deletion strains, locus YNL006W, strain LST8, active compounds read low 0.984 | S. cerevisiae deletion strains, locus YNL020C, strain ARK1, active compounds read low 0.974 | S. cerevisiae deletion strains, locus YNL161W, strain CBK1, active compounds read low 0.971 | S. cerevisiae deletion strains, locus YNL183C, strain NPR1, active compounds read low 1.07 | S. cerevisiae deletion strains, locus YNL207W, strain RIO2, active compounds read low 0.967 | S. cerevisiae deletion strains, locus YNL222W, strain SSU72, active compounds read low 1 | S. cerevisiae deletion strains, locus YNL307C, strain MCK1 (second series), active compounds read low 0.977 | S. cerevisiae deletion strains, locus YOL078W, strain AVO1, active compounds read low 0.985 | S. cerevisiae deletion strains, locus YOL136C, strain PFK27, active compounds read low 0.964 | S. cerevisiae deletion strains, locus YOR061W, strain CKA2, active compounds read low 0.986 | S. cerevisiae deletion strains, locus YOR119C, strain RIO1, active compounds read low 1.04 | S. cerevisiae deletion strains, locus YOR231W, strain MKK1, active compounds read low 1.05 | S. cerevisiae deletion strains, locus YOR329C, strain SCD5, active compounds read low 0.984 | S. cerevisiae deletion strains, locus YPL031C, strain PHO85, active compounds read low 0.973 | S. cerevisiae deletion strains, locus YPL153C, strain RAD53, active compounds read low 0.964 | S. cerevisiae deletion strains, locus YPL204W, strain HRR25, active compounds read low 0.949 | S. cerevisiae deletion strains, locus YPL209C, strain IPL1, active compounds read low 0.99 | S. cerevisiae deletion strains, locus YPL256C, strain CLN2, active compounds read low 0.984 | S. cerevisiae deletion strains, locus YPR025C, strain CCL1, active compounds read low 0.988 | S. cerevisiae deletion strains, locus YPR106W, strain ISR1, active compounds read low 0.994 | S. cerevisiae deletion strains, locus YPR111W, strain DBF20, active compounds read low 0.991 | S. cerevisiae deletion strains, strain NNK1, active compounds read low 0.982 | S. cerevisiae deletion strains, strain TSCII, active compounds read low 0.976

Cc1cccc(NC(=S)NC2CC3C=CC2C3)c1 (configuration not stated)
active: S. cerevisiae deletion strains, locus YDL134C, strain PPH21, active compounds read low 0.904 | S. cerevisiae deletion strains, locus YEL061C, strain CIN8, active compounds read low 0.905 | S. cerevisiae deletion strains, locus YLR039C, strain RIC1, active compounds read low 0.685 | S. cerevisiae deletion strains, locus YLR085C, strain ARP6, active compounds read low 0.435 | S. cerevisiae deletion strains, locus YOL006C, strain TOP1, active compounds read low 0.182
inactive: S. cerevisiae deletion strains, locus YAL013W, strain DEP1, active compounds read low 0.939 | S. cerevisiae deletion strains, locus YBR229C, strain ROT2, active compounds read low 0.998 | S. cerevisiae deletion strains, locus YCL061C, strain MRC1, active compounds read low 0.979 | [1] 0.985 | S. cerevisiae deletion strains, locus YDR150W, strain NUM1, active compounds read low 1.01 | S. cerevisiae deletion strains, locus YGR078C, strain PAC10, active compounds read low 0.978 | S. cerevisiae deletion strains, locus YGR229C, strain SMI1, active compounds read low 0.987 | [2] 0.91 | S. cerevisiae deletion strains, locus YHR087W, strain rtc3, active compounds read low 1.02 | S. cerevisiae deletion strains, locus YJR043C, strain POL32, active compounds read low 0.926 | S. cerevisiae deletion strains, locus YJR075W, strain HOC1, active compounds read low 0.994 | S. cerevisiae deletion strains, locus YLR058C, strain SHM2 (second series), active compounds read low 0.993 | S. cerevisiae deletion strains, locus YLR262C, strain YPT6, active compounds read low 0.825 | S. cerevisiae deletion strains, locus YML094W, strain GIM5, active compounds read low 0.882 | S. cerevisiae deletion strains, locus YMR219W, strain ESC1, active compounds read low 0.984 | S. cerevisiae deletion strains, locus YMR263W, strain SAP30, active compounds read low 0.949 | S. cerevisiae deletion strains, locus YMR307W, strain GAS1, active compounds read low 0.688 | S. cerevisiae deletion strains, locus YNL128W, strain TEP1, active compounds read low 0.977 | S. cerevisiae deletion strains, locus YNL153C, strain GIM3, active compounds read low 0.98 | S. cerevisiae deletion strains, locus YNL298W, strain CLA4 (second series), active compounds read low 0.85 | S. cerevisiae deletion strains, locus YNL322C, strain KRE1, active compounds read low 0.993 | S. cerevisiae deletion strains, locus YNR030W, strain Alg12, active compounds read low 0.897 | S. cerevisiae deletion strains, locus YPL055C, strain LGE1, active compounds read low 0.913 | S. cerevisiae deletion strains, locus YPL241C, strain CIN2, active compounds read low 0.91 | S. cerevisiae deletion strains, locus YPR135W, strain CTF4, active compounds read low 0.814 | S. cerevisiae strains, strain wild type, active compounds read low 0.927
